{
  "source": "PubChem BioAssay (NCATS)",
  "key": {"[1]": {"assay": "qHTS of pediatric cancer cell lines to identify multiple opportunities for drug repurposing: Primary screen for TC32 cells (AID 1347089); further: nearly all actives have a fitted effect of over 60% in size", "procedure,_shortened": "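Luminescent CellTiter-Glo read-out of metabolically active TC32 cells after 48 h compound exposure. Primary: MIPE 11-point, 0.78 nM–46 µM; NPC 8-point, 0.59 nM–46 µM. Confirmatory: 11-point dilutions.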"}, "[2]": {"assay": "qHTS of pediatric cancer cell lines to identify multiple opportunities for drug repurposing: Primary screen for RD cells (AID 1347104); further: potency means the concentration at half of the fitted maximal effect; nearly all actives have a fitted effect of over 55% in size", "conditions": "RD rhabdomyosarcoma viability, CellTiter-Glo luminescence, 48 h", "procedure,_shortened": "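Luminescence from CellTiter-Glo served as readout of metabolically active cells after 48 h compound exposure. Titrations: MIPE 11-point, from 0.78 nM; NPC 8-point, from 0.59 nM (final). Concentration-response curves came straight from the primary screen.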"}, "MCC-13": {"system": "MCC-13", "assay": "qHTS assay to identify novel small-molecules to repurpose for Merkel cell carcinoma treatment (AID 1296009); further: nearly all actives have a fitted effect of over 60% in size", "conditions": "MCC and control cell lines, CellTiter-Glo viability, 72 h; series mostly up to 46 µM", "procedure,_shortened": "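Cells were treated for 72 hr at 37 degree celsius with compounds in 8- or 11-point dose response. Viability was read by CellTiter-Glo luminescence, normalized to no-cell (cytotoxicity) and DMSO controls.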"}, "[3]": {"assay": "NCATS anti-infectives library activity on the primary C. elegans qHTS viability assay (AID 1745855; calls by dose curve)", "procedure,_shortened": "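Viability read-out is GFP fluorescence of PE254-GFP-FLuc C. elegans, measured by laser cytometry (488 nm) at day 0, 3 and 7. Ten L1 worms per well were incubated 7 days at 21 °C with compounds and bacterial capsules in S medium.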"}, "[4]": {"target": "Cytochrome P450 3A4 (Homo sapiens) (UniProt P08684)", "sequence (P08684 whole entry, looked up)": "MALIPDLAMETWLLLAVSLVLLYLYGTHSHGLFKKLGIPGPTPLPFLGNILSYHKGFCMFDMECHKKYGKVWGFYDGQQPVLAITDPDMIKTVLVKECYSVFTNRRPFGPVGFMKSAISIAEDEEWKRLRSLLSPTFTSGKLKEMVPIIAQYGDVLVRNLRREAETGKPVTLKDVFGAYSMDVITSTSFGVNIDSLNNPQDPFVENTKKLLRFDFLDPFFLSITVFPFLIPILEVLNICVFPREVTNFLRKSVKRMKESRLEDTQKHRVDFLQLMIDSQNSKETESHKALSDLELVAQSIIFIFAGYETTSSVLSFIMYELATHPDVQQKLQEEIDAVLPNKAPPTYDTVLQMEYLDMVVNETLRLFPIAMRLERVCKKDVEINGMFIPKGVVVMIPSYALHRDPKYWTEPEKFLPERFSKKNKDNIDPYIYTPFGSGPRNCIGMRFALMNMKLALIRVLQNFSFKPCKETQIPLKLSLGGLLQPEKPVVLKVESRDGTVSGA", "assay": "qHTS Assay for Inhibitors and Substrates of Cytochrome P450 3A4 (AID 884); further: nearly all actives have a fitted effect of over 50% in size", "procedure,_shortened": "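20 nM human CYP3A4 with 25 uM Luciferin-PPXE (at KM) in 200 mM KPO4, preincubated 10 min with compound; NADPH regeneration started a 60 min RT reaction. Luciferin detected by luminescence, normalized to 57 uM ketoconazole as full inhibition.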"}, "[5]": {"assay": "Confirmation and Secondary Assay for Modulators of Hemoglobin Beta Chain Splicing at IVS2 654 locus (AID 910)", "procedure,_shortened": "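HeLa cells stably expressing EGFP interrupted by β-globin IVS2-654 intron, seeded overnight in Opti-MEM/2% FCS, then treated 2 days at 37 °C. Restored splicing read as total peak GFP intensity per well by laser scanning cytometry (488 nm excitation, 500–520 nm emission); 500 nM antisense PNA as control.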"}, "[6]": {"assay": "Confirmation and Secondary Assay for Modulators of Hemoglobin Beta Chain Splicing at IVS2 705 locus (AID 930)", "procedure,_shortened": "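HeLa cells stably carrying EGFP interrupted by mutant beta-globin IVS2-705 intron (CMV-driven) were seeded at 500 cells/well, treated next day with compound for 2 days at 37C; corrected splicing restores EGFP, read as total peak GFP intensity per well.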"}, "[7]": {"target": "ATP-dependent 6-phosphofructokinase (Trypanosoma brucei brucei) (UniProt O15648)", "sequence (O15648 whole entry, looked up)": "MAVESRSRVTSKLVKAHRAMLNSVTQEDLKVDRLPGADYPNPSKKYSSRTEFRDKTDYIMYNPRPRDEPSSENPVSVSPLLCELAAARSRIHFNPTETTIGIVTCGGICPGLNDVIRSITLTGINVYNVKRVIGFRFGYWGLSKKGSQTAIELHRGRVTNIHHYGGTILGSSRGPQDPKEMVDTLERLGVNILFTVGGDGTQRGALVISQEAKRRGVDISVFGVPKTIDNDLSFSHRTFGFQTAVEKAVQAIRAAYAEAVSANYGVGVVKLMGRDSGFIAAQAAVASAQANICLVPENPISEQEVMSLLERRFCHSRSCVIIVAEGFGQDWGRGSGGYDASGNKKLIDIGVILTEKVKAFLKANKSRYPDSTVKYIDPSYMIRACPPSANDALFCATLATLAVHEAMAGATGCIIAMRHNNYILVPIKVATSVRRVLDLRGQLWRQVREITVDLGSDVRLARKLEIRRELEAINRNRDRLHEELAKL", "assay": "qHTS Assay to Find Inhibitors of T. brucei phosphofructokinase: hit validation (AID 492961);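 further: luminescence reports ADP formed as PFK phosphorylates fructose-6-phosphate with ATP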", "procedure,_shortened": "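Compounds titrated; %activity normalized to 0x and 1x enzyme controls, curve-fitted. Readout: ADP-Glo luminescence after 45 min room-temperature reaction of 1.25 nM PFK, 0.1 mM ATP, 0.5 mM F6P, pH 8.0.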"}, "[8]": {"target": "Luciferin 4-monooxygenase (Photinus pyralis) (UniProt P08659)", "sequence (P08659 whole entry, looked up)": "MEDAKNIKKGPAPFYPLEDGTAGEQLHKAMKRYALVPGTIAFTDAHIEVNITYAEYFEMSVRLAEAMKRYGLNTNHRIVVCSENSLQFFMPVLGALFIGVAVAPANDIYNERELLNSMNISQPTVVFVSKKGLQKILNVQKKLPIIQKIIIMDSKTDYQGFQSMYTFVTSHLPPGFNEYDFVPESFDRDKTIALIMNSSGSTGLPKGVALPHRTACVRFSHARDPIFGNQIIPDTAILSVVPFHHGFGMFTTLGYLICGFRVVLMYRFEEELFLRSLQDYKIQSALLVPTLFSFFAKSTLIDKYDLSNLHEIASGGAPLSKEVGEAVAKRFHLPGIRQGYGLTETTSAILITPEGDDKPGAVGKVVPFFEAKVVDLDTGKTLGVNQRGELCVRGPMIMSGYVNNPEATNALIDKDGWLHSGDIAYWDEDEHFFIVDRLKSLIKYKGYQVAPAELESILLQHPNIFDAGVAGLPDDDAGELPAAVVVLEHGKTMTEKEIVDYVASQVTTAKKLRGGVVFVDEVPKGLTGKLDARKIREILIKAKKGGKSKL", "assay": "Biochemical firefly luciferase enzyme assay for NPC (AID 624030); further: nearly all actives have a fitted effect of over 70% in size", "procedure,_shortened": "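Purified P. pyralis luciferase at 10 nM in 50 mM Tris Acetate (final), luminescence read within 5 minutes of enzyme addition to compounds. Activity normalised to PTC124 versus DMSO; concentration-response curves classed by r2, magnitude and activity.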"}, "[9]": {"assay": "Cell Viability - BJ (AID 421; calls by dose curve; further: potency means the concentration at half of the fitted maximal effect)", "conditions": "BJ fibroblast viability, qHTS", "procedure,_shortened": "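Quantitative HTS: ATP depletion in BJ cells after 40 hr compound exposure in complete culture medium, detected with CellTiter-Glo; AC50 from standard Hill fits.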"}, "[10]": {"assay": "Cell Viability - Jurkat (AID 426;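 active means dose-dependent loss of cell ATP signal giving a full or clear fitted curve, ranked by lower potency value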; further: potency means the concentration at half of the fitted maximal effect)", "conditions": "qHTS", "procedure,_shortened": "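qHTS, 1536-well; Jurkat E6-1, 5000 cells/well, complete medium; cpd 40 hr, 37 °C; CellTiter-Glo 20 min RT; luminescence. AC50 by Hill fit.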"}, "[11]": {"assay": "Cell Viability - Hek293 (AID 427;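 active means compounds whose dose-response curve shows a full or clear partial loss of cell viability, called from curve shape rather than a numeric limit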; further: potency means the concentration at half of the fitted maximal effect)", "conditions": "qHTS", "procedure,_shortened": "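AC50 values derive from Hill-modelled concentration-response of ATP-based luminescence, normalized between DMSO-only and 100 uM tamoxifen controls. Cells were exposed in complete culture medium for 40 hr at 37 °C before detection.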"}, "[12]": {"assay": "Cell Viability - HepG2 (AID 433; calls by dose curve; further: potency means the concentration at half of the fitted maximal effect)", "conditions": "qHTS", "procedure,_shortened": "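HepG2 hepatocellular carcinoma cells (1500/well) were treated with compounds for 40 h at 37 °C in complete medium; intracellular ATP was read by CellTiter-Glo luminescence. Data were normalized to DMSO and 100 uM tamoxifen, and AC50 came from Hill fits.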"}, "[13]": {"assay": "Cell Viability - MRC5 (AID 434; calls by dose curve;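 further: potency means the concentration at half of the fitted maximal effect; potency reflects cytotoxicity seen as loss of intracellular ATP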)", "conditions": "MRC5 lung fibroblast viability, qHTS", "procedure,_shortened": "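MRC5 normal human lung fibroblasts, 1500 cells/well, exposed to compound for 40 hr at 37 C. Cellular ATP was read by CellTiter-Glo luminescence; data normalized to DMSO and 100 uM tamoxifen, with AC50 from Hill fits.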"}, "[14]": {"assay": "Cell Viability - SK-N-SH (AID 435; calls by dose curve; further: potency means the concentration at half of the fitted maximal effect)", "conditions": "SK-N-SH neuroblastoma cell viability qHTS", "procedure,_shortened": "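SK-N-SH human neuroblastoma cells (1500/well) were exposed to compounds in complete medium for 40 h at 37 °C, and intracellular ATP was then measured by CellTiter-Glo luminescence. AC50 was taken from Hill fits, normalized to DMSO and 100 uM tamoxifen.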"}, "[15]": {"assay": "qHTS assay for small molecule activators of the p53 signaling pathway (AID 651743; active means well fitted activation curve with a large enough effect in the signal ratio, not every such curve was filed as active; the % refers to the signal ratio)", "conditions": "HCT-116 p53RE-bla, beta-lactamase FRET ratio, 16 h; hits give high values", "procedure,_shortened": "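p53RE-bla HCT-116 cells carrying a beta-lactamase reporter under p53 response elements were exposed to compounds for 16 hours at 37 C. Reporter activity read as fluorescence after 2 hours at room temperature with LiveBLAzer B/G FRET substrate.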"}, "[16]": {"target": "Glucocorticoid receptor (Homo sapiens) (UniProt P04150)", "sequence (P04150 whole entry, looked up)": "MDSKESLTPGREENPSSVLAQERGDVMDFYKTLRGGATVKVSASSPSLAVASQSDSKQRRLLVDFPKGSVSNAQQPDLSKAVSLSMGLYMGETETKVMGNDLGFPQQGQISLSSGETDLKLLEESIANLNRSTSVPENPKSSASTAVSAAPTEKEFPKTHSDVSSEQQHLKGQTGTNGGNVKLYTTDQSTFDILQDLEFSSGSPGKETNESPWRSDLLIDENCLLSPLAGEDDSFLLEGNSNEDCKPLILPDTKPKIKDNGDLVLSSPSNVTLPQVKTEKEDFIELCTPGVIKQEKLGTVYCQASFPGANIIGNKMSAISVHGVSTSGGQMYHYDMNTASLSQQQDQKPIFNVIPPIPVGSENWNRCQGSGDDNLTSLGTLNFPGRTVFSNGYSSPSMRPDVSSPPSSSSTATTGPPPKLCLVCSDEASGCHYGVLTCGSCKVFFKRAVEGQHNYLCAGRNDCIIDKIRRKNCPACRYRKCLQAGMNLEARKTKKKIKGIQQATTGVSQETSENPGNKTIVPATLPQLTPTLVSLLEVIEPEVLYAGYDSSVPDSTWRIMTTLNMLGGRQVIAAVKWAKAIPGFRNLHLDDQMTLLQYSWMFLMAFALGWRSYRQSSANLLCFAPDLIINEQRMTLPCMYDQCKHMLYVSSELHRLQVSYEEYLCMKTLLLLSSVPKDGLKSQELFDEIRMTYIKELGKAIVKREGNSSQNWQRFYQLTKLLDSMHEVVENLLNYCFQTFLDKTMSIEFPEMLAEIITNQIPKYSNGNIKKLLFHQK", "assay": "GR-GFP Redistribution (AID 450;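 active means compounds whose dose series gives a full or clear partial fitted curve of increased nuclear translocation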; further: potency means the concentration at half of the fitted maximal effect)", "conditions": "U2OS GR-GFP nuclear translocation, laser cytometry, 2 h"}, "[17]": {"target": "Mitogen-activated protein kinase 10 (Mus musculus) (UniProt Q61831)", "assay": "JNK3 AlphaScreen Assay (AID 530; active means well fitted curve in either direction with a large enough effect, not every such curve was filed as active;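 further: signal reports phosphorylation of biotinylated GST-cJun 1-79 at Ser73 with 10 µM ATP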)", "procedure,_shortened": "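Pre-activated (IL-1β/TNFα) JNK3 in HepG2 lysates phosphorylates biotin-GST-cJun(1-79), 10 uM ATP; anti-phospho-cJun(Ser73) AlphaScreen read at room temperature, pH 7.6 Tris buffer. Compounds pre-incubated 15 min as titrations.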"}, "[18]": {"target": "Cytochrome P450 2C19 (Homo sapiens) (UniProt P33261)", "sequence (P33261 whole entry, looked up)": "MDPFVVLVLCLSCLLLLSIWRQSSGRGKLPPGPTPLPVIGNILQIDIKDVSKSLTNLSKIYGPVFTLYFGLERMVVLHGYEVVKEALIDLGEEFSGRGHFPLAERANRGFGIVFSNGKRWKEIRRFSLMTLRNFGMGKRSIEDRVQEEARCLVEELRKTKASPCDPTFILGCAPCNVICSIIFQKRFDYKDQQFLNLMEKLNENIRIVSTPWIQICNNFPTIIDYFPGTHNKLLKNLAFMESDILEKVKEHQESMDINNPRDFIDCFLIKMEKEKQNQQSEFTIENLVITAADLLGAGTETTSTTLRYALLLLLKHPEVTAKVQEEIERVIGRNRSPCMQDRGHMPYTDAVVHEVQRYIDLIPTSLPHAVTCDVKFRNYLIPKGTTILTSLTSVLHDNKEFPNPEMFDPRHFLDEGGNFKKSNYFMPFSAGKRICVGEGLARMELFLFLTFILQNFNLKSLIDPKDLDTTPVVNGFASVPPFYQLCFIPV", "assay": "qHTS Assay for Inhibitors and Substrates of Cytochrome P450 2C19 (AID 899); further: potency means the concentration at half of the fitted maximal effect; nearly all actives have a fitted effect of over 60% in size", "procedure,_shortened": "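5 nM human CYP2C19 with 10uM Luciferin-H EGE (at KM) in 50mM KPO4, compound preincubated 10 min at 37C, then NADPH regeneration for 60 min at 37C. Luciferin read by luminescence after detection reagent; normalized to 57uM ketoconazole as full inhibition.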"}, "[19]": {"target": "DNA dC->dU-editing enzyme APOBEC-3G (Homo sapiens) (UniProt Q9HC16)", "sequence (Q9HC16 whole entry, looked up)": "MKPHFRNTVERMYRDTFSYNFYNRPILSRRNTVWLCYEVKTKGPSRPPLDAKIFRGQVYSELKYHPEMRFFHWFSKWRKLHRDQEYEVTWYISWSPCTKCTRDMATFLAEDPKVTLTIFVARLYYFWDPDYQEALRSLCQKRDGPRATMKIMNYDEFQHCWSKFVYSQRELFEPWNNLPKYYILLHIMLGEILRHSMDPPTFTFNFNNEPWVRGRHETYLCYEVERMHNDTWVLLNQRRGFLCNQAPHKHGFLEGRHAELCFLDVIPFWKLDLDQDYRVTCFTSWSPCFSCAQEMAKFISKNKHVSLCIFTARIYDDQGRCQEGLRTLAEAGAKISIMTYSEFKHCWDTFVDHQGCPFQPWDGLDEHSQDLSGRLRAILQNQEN", "assay": "qHTS for inhibitors of Vif-A3G interactions: Validation (AID 588379)", "procedure,_shortened": "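HeLa cells stably expressing Vif and A3G-eYFP, 700 cells/well, incubated overnight at 37 deg C, then exposed to compound overnight at 37 deg C. Inhibition of Vif-mediated degradation read as increased yellow fluorescence (Ex 488/Em 500-530) by laser-scanning cytometry.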"}},
  "note": "Several values for one entry are separate records, joined by “and”; a condition that tells them apart may be missing. Identical values can stand only once. A number with no mark means an inactive call. Results filed as inconclusive are left out. A call without a number means that no potency is given here. Activity calls are given as the source filed them. Unless noted, the call rests on the fitted dose curve; in most records, active means well fitted curve in the direction sought with a large enough effect; inconclusive means small, poorly fitted or top-dose-only effect, or another doubt; inactive means no such curve, though single readings can be large; an effect the other way counts as inactive or inconclusive.",
  "data": [
    {"compound": "CS(=O)(=O)c1ccc(-c2cn3ccccc3n2)cc1", "values": [
      {"measurement": "outcome", "setting": "[1]", "value": "inactive"},
      {"measurement": "Potency", "setting": "[2]", "value": "23.7 µM (active)"},
      {"measurement": "outcome", "setting": "MCC-13", "value": "inactive"}
    ]},
    {"compound": "N#C[C@@H]1C[C@@H]2C[C@@H]2N1C(=O)[C@@H](N)C12CC3CC(CC(O)(C3)C1)C2", "values": [
      {"measurement": "Potency", "setting": "[3]", "value": "inactive"}
    ]},
    {"compound": "CCCCC(=O)N(Cc1ccc(-c2ccccc2-c2nn[nH]n2)cc1)C(C(=O)O)C(C)C", "note": "(stereo not given)", "values": [
      {"measurement": "Potency", "setting": "[4]", "value": "inactive"},
      {"measurement": "outcome", "setting": "[5]", "value": "inactive"},
      {"measurement": "outcome", "setting": "[6]", "value": "inactive"},
      {"measurement": "outcome", "setting": "[7]", "value": "inactive"},
      {"measurement": "Potency", "setting": "[8]", "value": "inactive"}
    ]},
    {"compound": "Nc1ccc(N)c([N+](=O)[O-])c1", "values": [
      {"measurement": "Potency", "setting": "[9]", "value": "> 92", "unit": "µM"},
      {"measurement": "Potency", "setting": "[10]", "value": "> 92", "unit": "µM"},
      {"measurement": "Potency", "setting": "[11]", "value": "> 92", "unit": "µM"},
      {"measurement": "Potency", "setting": "[12]", "value": "> 92", "unit": "µM"},
      {"measurement": "Potency", "setting": "[13]", "value": "> 92", "unit": "µM"},
      {"measurement": "Potency", "setting": "[14]", "value": "> 92", "unit": "µM"},
      {"measurement": "activation", "setting": "[15]", "value": "-0.975% and -0.0594%"}
    ]},
    {"compound": "Clc1ccccc1CNCC1CCC(CNCc2ccccc2Cl)CC1", "note": "(stereo not given)", "values": [
      {"measurement": "Potency", "setting": "[16]", "value": "> 46", "unit": "µM"},
      {"measurement": "Potency", "setting": "[17]", "value": "inactive"},
      {"measurement": "Potency", "setting": "[18]", "value": "0.794 µM (active)"},
      {"measurement": "Potency", "setting": "[19]", "value": "inactive"}
    ]}
  ]
}
